# High-throughput results (PubChem BioAssay)
# A selection: hits, their analogues and other compounds. The true share with any hit is near 21%.
# Pf growth 48h: P. falciparum growth inhibition at 48 hours (one generation); Potency, µM (highest dose often 28.7 µM), for inactives: at the top dose activity change, negative = inhibition, actives largely listed as inhibitors; P. falciparum luciferase growth in erythrocytes, 48 h; hit rate 5.9% among 310,000; AID 504832; further: potency means the concentration at half of the fitted maximal effect; on the % scale 0 is the no-effect control and ±100 the full control effect
#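 Luminescence readout; reporter = integrated firefly luciferase in P. falciparum. RBC culture at 2% hematocrit, 0.1% parasitemia final, 37 C/5% CO2; decreased signal taken as growth inhibition.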
# Shiga toxin inh: blocks Shiga toxin action in Vero cells. Vero cells, Shiga toxin protein synthesis inhibition reporter. inhibition, % at 38.7 µM. hit rate 9.2% among 290,000. AID 2315; in the data active means inhibition mostly above about 28%, no sharp cut-off; inactive means mostly below about 43%; further: 0% is about no effect
# Cycloheximide cs: counter-screen hit for Shiga toxin inhibitors, cycloheximide. cell reporter, cycloheximide protein synthesis inhibition counterscreen. max response, %. hit rate 12% among 300,000; in the data active means max response mostly above about 13%, no sharp cut-off; inactive means mostly below about 14%; further: read at 38.3 µM for the half of the compounds with a filed dose; 0% is about no effect
# Giardia FBPA inh-1: inhibitors of Giardia lamblia fructose-1,6-bisphosphate aldolase; A8B2U2; purified Giardia FBPA; Potency, µM (titrated, usually from 59.6 µM), for the others: top-dose activity, negative = inhibition, usual class: inhibitors; hit rate 0.71% among 290,000; further: potency means the concentration at half of the fitted maximal effect; on the % scale 0 is the no-effect control and ±100 the full control effect; nearly all actives have a fitted effect of over 55% in size
# Target sequence (A8B2U2 whole entry, looked up): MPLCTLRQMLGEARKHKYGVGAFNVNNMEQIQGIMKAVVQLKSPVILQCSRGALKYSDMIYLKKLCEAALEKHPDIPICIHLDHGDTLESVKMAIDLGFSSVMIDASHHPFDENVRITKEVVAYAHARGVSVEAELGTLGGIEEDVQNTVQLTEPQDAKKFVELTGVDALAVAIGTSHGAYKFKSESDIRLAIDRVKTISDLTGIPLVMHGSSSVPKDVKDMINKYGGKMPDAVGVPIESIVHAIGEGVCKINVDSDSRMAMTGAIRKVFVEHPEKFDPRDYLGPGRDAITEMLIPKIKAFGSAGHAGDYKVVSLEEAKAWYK
#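 Giardia FBPA (40 nM reagent) was preincubated 10 min at RT with compound (up to 57.5 uM final), then substrate plus GAPDH/TPI/NAD/arsenate coupling system with diaphorase/resazurin was added; resorufin fluorescence (525/598 nm) was read after 20 min.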
# Pf growth 96h: P. falciparum growth inhibition at 96 hours. P. falciparum luciferase reporter growth, 96 h. Potency, µM (titrated, usually from 28.7 µM), without a hit: at the highest dose activity change, negative = inhibition, hits mostly inhibitors. hit rate 6.9% among 320,000; further: potency means the concentration at half of the fitted maximal effect; on the % scale 0 is the no-effect control and ±100 the full control effect
#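 Erythrocytes infected with luciferase-expressing P. falciparum were dispensed at 2% hematocrit and 0.05% parasitemia (final), then incubated with compounds 96 hours at 37 C in 5% CO2. Luminescence after detection reagent addition reported growth.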
# NS1 inh: inhibitors of influenza NS1 protein function; Potency, µM (highest dose often 46.1 µM), inactives show at the highest dose activity, positive = more growth; hit rate 0.4% among 270,000; calls by dose curve; further: potency means the concentration at half of the fitted maximal effect; actives are rising curves; nearly all actives have a fitted effect of over 50% in size
#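 In this qHTS, NS1 from influenza A is expressed in budding yeast, where it slows growth. Cells are switched from glucose to 2% galactose medium (pH 6.0, -URA), treated with compound, and growth recovery is read at OD600.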
# Giardia growth: blocks growth of Giardia lamblia trophozoites | shares compounds with Giardia FBPA inh-1 | Giardia lamblia trophozoite growth inhibition | Potency, µM (doses to about 57.5 µM), without a hit: at the highest dose activity change, negative = inhibition, hits mostly inhibitors | hit rate 5% among 1,500;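 further: potency means the concentration at half of the fitted maximal effect; trophozoites exposed to compound for 48 h at 37 °C; on the % scale 0 is the no-effect control and ±100 the full control effect; nearly all actives have a fitted effect of over 70% in size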
# Mammal cell tox: mammalian cytotoxicity of Giardia aldolase inhibitor hits. mammalian cell viability counter-screen, qHTS. Potency, µM (highest dose often 57.5 µM), for inactives: at the top dose viability change, negative = toxicity, usual class: inhibitors. AID 2786. hit rate 4% among 1,500. shares compounds with Giardia FBPA inh-1;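 further: Chinese hamster ovary cells used as mammalian cytotoxicity surrogate; viability measured as cellular ATP by luminescence; potency means the concentration at half of the fitted maximal effect; compound exposure lasted 48 h before reading; on the % scale 0 is the no-effect control and ±100 the full control effect; nearly all actives have a fitted effect of over 60% in size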
# Giardia FBPA inh-2: confirmation of Giardia fructose-bisphosphate aldolase inhibitors | hit rate 5% among 1,500 | shares compounds with Giardia FBPA inh-1 | purified Giardia aldolase enzyme activity, qHTS | AID 2787 | Potency, µM (top dose mostly 57.5 µM), for the others: top-dose activity change, negative = inhibition, most hits filed as inhibitors; further: potency means the concentration at half of the fitted maximal effect; on the % scale 0 is the no-effect control and ±100 the full control effect; nearly all actives have a fitted effect of over 45% in size
# Rabbit aldolase: rabbit FBP aldolase inhibition by Giardia aldolase hits | AID 2794 | hit rate 4% among 1,500 | Potency, µM (titrated, usually from 57.5 µM), without a hit: at the top dose activity, negative = inhibition, hits mostly inhibitors | Rabbit muscle FBPA enzyme inhibition, selectivity counter-screen | shares compounds with Giardia FBPA inh-1; further: potency means the concentration at half of the fitted maximal effect; on the % scale 0 is the no-effect control and ±100 the full control effect; nearly all actives have a fitted effect of over 60% in size
# Target sequence (P00883 whole entry, looked up): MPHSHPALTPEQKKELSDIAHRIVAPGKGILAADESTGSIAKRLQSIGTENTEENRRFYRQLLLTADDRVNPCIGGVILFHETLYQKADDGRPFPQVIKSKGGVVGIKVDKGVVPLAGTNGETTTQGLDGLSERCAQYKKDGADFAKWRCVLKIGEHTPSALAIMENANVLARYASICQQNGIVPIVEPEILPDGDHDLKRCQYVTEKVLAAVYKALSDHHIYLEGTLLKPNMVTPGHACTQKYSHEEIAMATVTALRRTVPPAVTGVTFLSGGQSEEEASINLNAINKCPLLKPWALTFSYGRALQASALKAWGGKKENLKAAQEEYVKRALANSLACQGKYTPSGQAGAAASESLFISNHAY
# GAPDH coupling: GAPDH inhibition flagged for Giardia aldolase hits; Potency, µM (series often up to 57.5 µM), inactives show at the highest dose activity change, negative = inhibition, hits mostly inhibitors; hit rate 6% among 1,500; GAPDH coupling enzyme counterscreen, biochemical, qHTS; shares compounds with Giardia FBPA inh-1; further: potency means the concentration at half of the fitted maximal effect; on the % scale 0 is the no-effect control and ±100 the full control effect; nearly all actives have a fitted effect of over 55% in size
# An asterisk follows results filed as active; u = inconclusive; x = no result given; [ ] = another dose, or the depositor's remark. Unless noted, the call rests on the fitted dose curve; in most records, active means well fitted curve in the direction sought with a large enough effect; inconclusive means small, poorly fitted or top-dose-only effect, or another doubt; inactive means no such curve, though single readings can be large; an effect the other way counts as inactive or inconclusive.
SMILES,Pf growth 48h,Shiga toxin inh,Cycloheximide cs,Giardia FBPA inh-1,Pf growth 96h,NS1 inh,Giardia growth,Mammal cell tox,Giardia FBPA inh-2,Rabbit aldolase,GAPDH coupling
Cc1ccc(C)c(/C(=N\N=C(N)N)C2CC2)c1,x,x,x,x,x,-4%,x,x,x,x,x
O=C(CCSc1ccc(Cl)cc1)Nc1cccnc1,15%,14,16,3%,5%,4%,x,x,x,x,x
CC(C)c1ccc(S(=O)(=O)N2CCN(CC(=O)c3ccc(O)c(O)c3)CC2)cc1,-38%,13,-5,13µM*,-26%,-3%,20%,u,u,-28%,-2%
Cc1ccccc1NNC(=O)C(=O)NNc1ccccc1C,12%,26,8,16µM*,-5%,-1%,u,-6%,-11%,5%,8%
CC1(C)OC2C(CO)OC(n3cnc4c(=S)nc[nH]c43)C2O1 (stereo unspecified),-5%,-7,-3,4.5µM*,8%,2%,-25%[38.3 µM],u,-4%,-2%,1%
CCOc1cc(NC(=O)c2cccs2)c(OCC)cc1NC(=O)c1ccccn1,0%,9,-2,1%,u,1%,x,x,x,x,x
CCCCC1(C)NC(=S)N2N1C(=S)NC2(C)CCCC (stereo unspecified),u,19,1,16µM*,0%,0%,u,21%,10%,2%,13%
Cc1ccc(Cl)cc1NC(=O)CCC(=O)Nc1cc(Cl)ccc1C,x,-8,-2,6%,38%,-2%,x,x,x,x,x
N#CCCN(Cc1ccccc1)C(=S)NC(=O)c1ccccc1,-22%,7,12,16µM*,u,-8%,20%,5%,5%,7%,6%
CS(=O)(=O)Nc1cccc(-c2cn3c(n2)SCC3)c1,30%,3,-1,-14%,48%,-7%,x,x,x,x,x
N#Cc1ccsc1NC(=O)c1ccccn1,41%,12,19,20µM*,17%,-33%,10µM*,-8%,-11%,-2%,-6%
Cn1c(=O)[nH]c(=O)c2c1nc(SCC(=O)O)n2Cc1ccccc1,13%,-6,-5,14µM*,9%,18%,-26%,7%,5%,8%,9%
COc1ccc(OCC(=O)Nc2c(C)ccc3nsnc23)cc1,3%,-2,1,x,30%,-1%,x,x,x,x,x
Cn1c(Cc2ccccc2)nnc1SCC(=O)Nc1ccc2c(c1)OCCO2,-8%,-6,6,3%,x,0%,x,x,x,x,x
N#Cc1ccccc1NC(=O)CSc1nnc(-c2ccccc2)n1-c1ccccc1,u,-7,-2,-1%,-6%[5.75 µM],-32%,x,x,x,x,x
CN1CCC[C@@H](CC2c3ccccc3Sc3ccccc32)C1,u,x,x,-5%[21.7 µM],u,x,x,x,x,x,x
O=C(NC(=S)N(CCO)Cc1ccccc1)c1cc(Br)ccc1Cl,u,4,-1,16µM*,14%,-1%,12%[10.4 µM],4%,10%,11%,17%
CCCN(CCC)S(=O)(=O)c1cccc(C(=O)Nc2ccc3c(c2)OCO3)c1,x,-20,9,0%,u,-48%,x,x,x,x,x
COc1ccc(S(=O)(=O)N2CCOC23CCN(S(=O)(=O)c2cc(F)ccc2F)CC3)cc1,-1%,x,x,x,u,x,x,x,x,x,x
CCN(CC)S(=O)(=O)c1ccc(C(=O)NC(=S)N(CCC#N)Cc2cccnc2)cc1,-14%,16,-1,13µM*,-29%,x,u,5%,4%,5%,10%
CN(Cc1ccco1)S(=O)(=O)c1nnc(NC(=O)c2ccc(F)cc2)s1,12%,-3,2,20µM*,5%,10%,7%[10.4 µM],8%,u,32µM*,20µM*
c1ccc(-c2cc(N3CCOCC3)nc3ccccc23)cc1,3%,-26,-1,u,-9%,-52%,x,x,x,x,x
N#Cc1c(-c2ccc(F)cc2)cc(-c2ccccc2)nc1SCC(=O)NCC(=O)O,40%,44,-2,7.1µM*,0%,6%,21%[38.3 µM],15%,-2%,6%,15%
O=C(O)CCCCCn1c(SCC(=O)c2ccc(O)c(O)c2)nc2ccsc2c1=O,36%,-15,-4,4µM*,0%,9%,4%[10.4 µM],3%,-9%,-11%,20%
Cc1ccc(N2CCN(C(=S)c3ccc(-c4cccc([N+](=O)[O-])c4)o3)CC2)cc1,-5%,-19,0,16µM*,-19%,-3%,-17%[10.4 µM],-14%,-1%,-5%,6%
SMILES,Pf growth 48h,Shiga toxin inh,Cycloheximide cs,Giardia FBPA inh-1,Pf growth 96h,NS1 inh,Giardia growth,Mammal cell tox,Giardia FBPA inh-2,Rabbit aldolase,GAPDH coupling
NNc1nc2c(-c3ccc(Cl)cc3)nnn2c2ccccc12,u,45,11,14µM*,-16%,x,u,u,-14%,-19%,-13%
COc1ccc(CN(C)S(=O)(=O)c2nnc(NC(=O)c3ccc(C)cc3)s2)cc1OC,2%,-3,10,25µM*,u,6%,-14%,-5%,u,u,20µM*
CCOC(=O)Cc1c[nH]c(=S)[nH]c1=O,53%,-14,-5,18µM*,65%,9%,9%[10.4 µM],14%,5%,9%,7%
CC1=CC(=O)C2C(C)(C)CCC[C@@]2(C)[C@@]1(O)CCc1ccoc1 (stereo partly specified),x,x,x,-3%,x,x,x,x,x,x,x
COc1ccc(C)cc1Nc1n[n+](-c2ccccc2)c(-c2ccc(NC(C)=O)cc2)s1,u,0,2,22µM*,u,16%,u,1%,4%,-5%,11%
CC(C)OC(=O)Nc1ccc2c(c1)N(C(=O)N1CCN(C)CC1)c1ccccc1CC2,0%,16,30*,16µM*,u,-3%,8.9µM*,1.8µM*,2%,9%,6%
C=CCn1c(COc2ccc(F)cc2)nnc1SCC(=O)NC1CCS(=O)(=O)C1 (stereo unspecified),-19%,x,x,x,14%,x,x,x,x,x,x
CCCc1nc2ccccc2c(NC(=O)CN(CC)CC)c1CC,-15%,-9,-3,16µM*,5%,x,7%[10.4 µM],9%,-2%,8%,11%
Cc1nn(C)c(C)c1/C=C(/C(=O)C(C)(C)C)n1cncn1,-13%,17,-1,3%,-25%,-1%,x,x,x,x,x
CCCCn1cnc2c(=S)nc(N)[nH]c21,u,-7,2,7.1µM*,u,6%,-4%[38.3 µM],-11%,-9%,-14%,-7%
